Laboratory results reported in PubChem BioAssay AID463173 (ICCB-Longwood Screening Facility, Harvard Medical School, 2010).
About 4,300 (8.3%) of roughly 52,000 compounds were called active. The sample as a whole holds a higher share of actives than the screen did. A number with no mark means an inactive call. Rule as the data show it: active = survival mostly below about 52% (no sharp cut-off); inactive = mostly above about 56%.

tested on: DeltatarO mutant; test: S. aureus survival, RN4220 and DeltatarO strains – OD600, teichoic acid synthesis inhibitors, primary screen (AID 463173); conditions: S. aureus RN4220 wild type/DeltatarO growth, OD600, 18 h, hits give low values, screened at 18.75 µg/mL (by protocol)

SMILES | survival
CCC1Oc2ccc(C)cc2N(CC(=O)N(Cc2ccc3c(c2)OCO3)CC2CCCO2)C1=O (configuration not stated) | 96%
Cc1ccc(NC(=O)C(=O)NCC(c2cccnc2)N2CCc3ccccc32)cc1Cl (configuration not stated) | 97%
Cc1ccc(C(=O)N2CCC(C(N)=O)CC2)cc1NC(=O)c1nsc2ccccc12 | 87%
COc1ccc(C(C)=O)cc1CSc1nc(NCc2ccc(Cl)cc2)c2ccccc2n1 | 8% (active)
COc1ccc(CCNC(=O)c2cc(S(=O)(=O)N3CCCC(C)C3)cn2C)cc1OC (configuration not stated) | 47% (active)
CCOCCCNC(=O)c1cc2c(=O)n(C)c3ccccc3c2n1C | 86%
CC1(c2ccc(Cl)cc2)NC(=O)CS1 (configuration not stated) | 96%
CCCCCn1c(CCNC(=O)c2cccc(C)c2)nc2ccccc21 | 32% (active)
COc1ccc(C2C=C(c3ccccc3)Nc3nc(NS(=O)(=O)c4ccc(C)cc4)nn32)cc1 (configuration not stated) | 55%
COc1ccc(NC(=O)C2CCCN(S(=O)(=O)c3cccs3)C2)cc1 (configuration not stated) | 96%
CCOC(=O)c1nc(Nc2ccccc2OC)c2ccccc2n1 | 44% (active)
CC(=O)N1c2ccccc2N(C)C(=O)C1(C)C | 88%
CCc1ccc(CNC(=O)c2c3c(nc4ccccc24)C(=O)N(C2CCCCC2)C3)cc1 | 37% (active)
O=C1C(=O)N(C2CCN(C(=O)c3ccccc3Cl)CC2)CCN1Cc1ccc(F)cc1 | 67%
O=c1[nH]cnc2nc3c4ccccc4c4ccccc4c3nc12 | 74%
CCOc1cccc2cc(-c3nc(-c4ccc(Cl)cc4)c(C)s3)c(=O)oc12 | 105%
O=C(Oc1ccc2c(c1)OCO2)c1cccc(S(=O)(=O)N2CCCC2)c1 | 58%
CCn1c(CN2CCOCC2)nc2cc(NC(=O)c3cc(OC)c(OC)c(OC)c3)ccc21 | 89%
Cc1ccc(NC(=O)CSc2nc3nccnc3c(=O)n2CCc2c[nH]c3ccccc23)cc1 | 82%
O=C(/C=C/c1ccco1)ON1C(=O)c2ccccc2C1=O | 91%
COc1ccccc1N1CCN(c2cc(C)nc3c(-c4ccc(Cl)cc4)c(C)nn23)CC1 | 87%
CCCNC(=O)Cn1ncc2c3ccccc3n(CCC)c2c1=O | 128%
Cc1cccn2c(=O)c(/C=C(\C#N)c3nc4ccccc4n3C)c(Oc3ccc(Br)cc3)nc12 | 69%

SMILES | survival
COc1cccc(CNc2nc3c(-c4ccccc4)nnn3c3ccccc23)c1 | 84%
COc1ccc(-c2onc(C)c2C)cc1S(=O)(=O)N1CCC(C)CC1 | 70%
CC(C)c1nnc(N2C(=O)c3oc4ccccc4c(=O)c3C2c2cccc(O)c2)s1 (configuration not stated) | 62%
Cc1ccc(NC(=O)C2CCCN(S(=O)(=O)c3ccc(F)cc3)C2)cc1 (configuration not stated) | 65%
CC1Cc2cc(S(=O)(=O)CCC(=O)Nc3ccc(OC(F)(F)F)cc3)ccc2N1C(=O)C1CC1 (configuration not stated) | 85%
N#C/C(=C\c1ccc(F)cc1)c1nc(-c2ccc(-c3ccccc3)cc2)cs1 | 69%
CCOc1ccccc1CNC(=O)C1CCN(c2nnc(C)c3c(C)n(-c4ccc(C)cc4)nc23)CC1 | 68%
Cc1ccc2[nH]c3c(=O)n(CC(=O)N(C)Cc4ccccc4)ncc3c2c1 | -1% (active)
Cc1ccc(NC(=O)N2CCN(c3ccc(Cl)c(Cl)c3)CC2)cc1 | 102%
Cc1ccc(N(C)S(=O)(=O)c2ccc3c(c2)C(C)(C)C(=O)N3C)cc1C | 80%
CN(C)CCCN(C(=O)c1ccc2c(c1)OCCO2)c1nc2ccccc2s1 | 94%
Cc1ccc(NC(=O)c2nc(S(C)(=O)=O)ncc2N(Cc2ccco2)Cc2ccco2)cc1 | 44%
Cc1cc(=O)[nH]c(Nc2nc3ccccc3[nH]2)n1 | 71%
Cc1ccc(S(=O)(=O)c2nc(-c3ccccc3)oc2N2CCCCCC2)cc1 | 22% (active)
CC(C)CSc1ccccc1NC(=O)c1sc2nc(-c3ccncc3)ccc2c1N | 46% (active)
CCc1ccc(C2=CC(c3cccc(C)c3)n3c(nc4ccccc43)N2)cc1 (configuration not stated) | 80%
CC(=O)c1ccc(N2CCN(c3nc4ccccc4c4nc(-c5cccc(C)c5)nn34)CC2)cc1 | 41% (active)
NNC(=O)C(Sc1n[nH]c(=O)[nH]c1=O)c1ccccc1 (configuration not stated) | 80%
CCCCCn1c(=N)c(S(=O)(=O)c2ccc(C)cc2)cc2c(=O)n3cc(C)ccc3nc21 | 84%
Cc1cccc(-c2cc(NC(=O)c3ccccc3C)n(-c3ccccc3)n2)c1 | 80%
Cc1ccsc1CN(Cc1ccco1)c1cnc(S(C)(=O)=O)nc1C(=O)Nc1ccc(Cl)cc1 | 40% (active)
Cc1ccc2oc(-c3cccc(NC(=O)c4sc5c([N+](=O)[O-])cccc5c4Cl)c3)nc2c1 | 67%
O=c1n(Cc2ccc([N+](=O)[O-])cc2)c2ccccc2c2nc(-c3ccccc3)nn12 | 129%

SMILES | survival
O=C(CN1C(=O)CSC1=O)c1ccccc1 | 88%
O=C(CCCn1c(=O)c2sccc2n(Cc2cccc(Cl)c2)c1=O)NCc1ccc2c(c1)OCO2 | 64%
CCOC(=O)CSc1nc2c(sc3ccccc32)c(=O)n1CCO | -5% (active)
CCc1nnc(NC(=O)c2c(O)c3ccccc3[nH]c2=O)s1 | 84%
COc1ccc(CCNc2nc3c(c(=O)n(C)c(=O)n3C)n2Cc2ccccc2Cl)cc1OC | 75%
O=C(NCC(c1cccnc1)N1CCc2ccccc2C1)c1ccc(F)c(F)c1 (configuration not stated) | 70%
O=C(CSc1ncc2c(n1)-c1ccccc1N(Cc1ccc(F)cc1)S2(=O)=O)NCc1ccccc1 | 87%
Cc1nc(N2CCOCC2)c2c(C(=O)N(C)Cc3ccccc3)c(C)oc2n1 | 118%
Cc1cc(C)n(CCCO)c(=O)c1C#N | 86%
Cc1ccc(S(=O)(=O)C(CNC(=O)Cc2ccc(Cl)cc2)c2cccs2)cc1 (configuration not stated) | 85%
CCOC(=O)c1c(C)[nH]c(CCC(=O)NCc2ccccc2C)c1C | 80%
Cn1nc(CC(=O)Nc2ccc(N3CCN(C(=O)OC(C)(C)C)CC3)cc2)c2ccccc2c1=O | 84%
CC(C)Cn1cc(NC(=O)N2CCN(c3ccc(F)cc3)CC2)c2ccccc2c1=O | 99%
O=C(CCC1N=C2c3ccccc3N=C(SCc3ccccc3F)N2C1=O)NCc1ccc(F)cc1 (configuration not stated) | 69%
CN1C(C(=O)Nc2ccc(OC(F)(F)F)cc2)=CC(c2ccc3c(c2)OCO3)=NS1(=O)=O | 80%
Cc1ccc(S(=O)(=O)NCC(c2ccc(N(C)C)cc2)N2CCCC2)cc1 (configuration not stated) | 98%
Cc1ccc(/C=C/C(=O)Nc2ccc3nc(N4CCC(C)CC4)cc(C)c3c2)cc1 | 122%
CCSc1nnc2c(n1)OC(c1ccc(C)cc1)N(C(C)=O)c1ccccc1-2 (configuration not stated) | 55%
CCC(=O)N1c2ccc(S(=O)(=O)CCC(=O)NCc3ccccc3OC)cc2CC1C (configuration not stated) | 90%
CCOc1ccc(Cn2c(CNS(=O)(=O)c3ccc(CC)cc3)nc3cccnc32)cc1 | 95%
COc1ccc(C(=O)Nc2cc(-c3nc4ccccc4s3)ccc2OC)cc1 | 19% (active)
CCCC12CN3CC(C)(CN(C1)C3c1ccc(OCc3ccccc3)cc1)C2=O (configuration not stated) | 80%
CCC1Oc2ccccc2N(CC(=O)NCc2ccccc2)C1=O (configuration not stated) | -1% (active)

SMILES | survival
Cc1ccc(CNC(=O)c2nn(-c3ccc(Cl)cc3)nc2CO)cc1 | 94%
CC(=O)N1C(=O)/C(=C2\SC(=S)N(C(C)C(=O)O)C2=O)c2ccccc21 (configuration not stated) | 112%
Cc1ccc(-c2nnc(Nc3cccc(O)c3)c3ccccc23)cc1S(=O)(=O)N1CCN(C)CC1 | 97%
Cc1cccc(NC(=O)c2ccc(F)c(S(=O)(=O)N3CCN(c4ccc(F)cc4)CC3)c2)c1 | -1% (active)
COc1ccc(-n2nc(C(=O)Nc3ccccn3)c3c4ccccc4n(C)c3c2=O)cc1 | 72%
COC(=O)c1cc(NC(=O)c2nn(C)c3c2CSc2ccccc2-3)cc(C(=O)OC)c1 | 88%
CC(=O)Nc1ccc(NC(=O)CCc2c(C)nc3c(c(C)nn3-c3ccccc3)c2C)cc1 | 107%
Cc1cccc(-n2ccnc2SCC(=O)Nc2nc3ccccc3s2)c1 | 93%
N#Cc1cc2c(cc1C#N)Oc1ccccc1O2 | 103%
Cn1nnnc1SCCCNCc1ccccc1OCc1ccc(Cl)cc1 | 66%
COc1ccc(CNC(=O)CSc2nc(-c3ccc(OC)cc3)cc(C(F)(F)F)n2)cc1 | 83%
CCOc1cc2sc(N3CCC(C(=O)Nc4ccc(C)cc4C)CC3)nc2cc1Br | 71%
Cc1cccc(C)c1OCCCCn1c(C2CC(=O)N(c3ccc(F)cc3)C2)nc2ccccc21 (configuration not stated) | 77%
O=C(Nc1ccc(-c2nc3cc(NC(=O)c4ccc(Cl)cc4)ccc3o2)cc1)c1ccc(Cl)cc1 | 88%
CCOc1ccccc1CNC(=O)CN1C(=O)CCCc2ccccc21 | 86%
CCCCN(CC)CCCNC(=O)c1cn(CC(C)C)c(=O)c2c1c1ccccc1n2C | 115%
CCCCSc1nc(-c2ccc(OC)cc2)ccc1C#N | 52%
Cc1cc(C)n(-c2nc3ccccc3nc2Nc2ccc(N(C)C)cc2)n1 | -2% (active)
CCc1ccc(C2c3c(-c4ccccc4O)n[nH]c3C(=O)N2Cc2cccnc2)cc1 (configuration not stated) | 34% (active)
Cc1ccc(-c2onc(C)c2C)cc1S(=O)(=O)NCc1cccs1 | 91%
Cc1c(Cl)cccc1NC(=O)Nc1ccc2snnc2c1 | -4% (active)
O=C(NC1CCCCC1)/C(=N\O)c1ccccn1 | 97%
CCC(Cc1ccccc1)NC(=O)c1csc2c1CCCCC2 (configuration not stated) | 125%
